Reference: the supplement of paper PMC13380429

Test system: Vero E6 infected with SARS-CoV-2
Test: inhibition of SARS-CoV-2 cytopathic effect; higher = more antiviral protection, active = above 15
Details: 48 h

Measured: inhibition of SARS-CoV-2 cytopathic effect

CC#CCOC(=O)c1c(C)nc2sc3c(c2c1N)CCC(O)C3 (stereo not given)
inactive: 1 nM 1.8% | 8.33 nM 0.47% | 100 nM 3.12% | 833.33 nM -0.32% | 10000 nM 0.73%

Nc1nc(Cl)nc2c1ncn2[C@@H]1O[C@H](CO)[C@@H](O)[C@@H]1F [clofarabine]
inactive: 1 nM 0.13% | 8.33 nM 2.08% | 100 nM 1.42% | 833.33 nM 2.37% | 10000 nM 3.69%

CN(C)[C@@H]1C(O)=C(C(N)=O)C(=O)[C@@]2(O)C(O)=C3C(=O)c4c(O)ccc(Cl)c4[C@@](C)(O)[C@H]3C[C@@H]12
inactive: 1 nM 0.81% | 8.33 nM 3.66% | 100 nM 0.73% | 833.33 nM 1.21% | 10000 nM -0.28%

c1nc2c(NC3CCCCC3)nc(Nc3ccc(N4CCOCC4)cc3)nc2[nH]1 [reversine]
inactive: 1 nM 3.13% | 8.33 nM 6.21% | 100 nM 1.52% | 833.33 nM -0.29% | 10000 nM -7.06%

NCc1c[nH]c(=S)n1[C@H]1CCc2c(F)cc(F)cc2C1 [nepicastat]
inactive: 1 nM -0.64% | 8.33 nM 1.63% | 100 nM 2.16% | 833.33 nM 0.6% | 10000 nM -0.04%

N=C(N)NCCC[C@H](NC(=O)[C@@H]1CCCN1C(=O)[C@@H]1CSSC[C@H](N)C(=O)N[C@@H](Cc2ccc(O)cc2)C(=O)N[C@@H](Cc2ccccc2)C(=O)N[C@@H](CCC(N)=O)C(=O)N[C@@H](CC(N)=O)C(=O)N1)C(=O)NCC(N)=O [vasopressin]
inactive: 1 nM 3.02% | 8.33 nM -0.42% | 100 nM 1.64% | 833.33 nM 0.05% | 10000 nM -0.05%

O=C1CC[C@@H](C(=O)N2CSC[C@H]2C(=O)O)N1 [pidotimod]
inactive: 1 nM -1.03% | 8.33 nM 0.49% | 100 nM -1.22% | 833.33 nM 2.73% | 10000 nM -0.3%

c1ccc(C(NCc2cccnc2)(c2ccccc2)c2ccccc2)cc1
inactive: 1 nM 1.69% | 8.33 nM 4.02% | 100 nM 1% | 833.33 nM 1.58% | 10000 nM 2.26%

CC(=O)OCC(=O)[C@@]12OC3(CCCC3)O[C@@H]1C[C@H]1[C@@H]3CCC4=CC(=O)C=C[C@]4(C)[C@@]3(F)[C@@H](O)C[C@@]12C [amcinonide]
inactive: 1 nM -1.51% | 8.33 nM -0.7% | 100 nM -1.46% | 833.33 nM -0.87% | 10000 nM -3.21%

Cc1ccc(/N=C/N(C)/C=N/c2ccc(C)cc2C)c(C)c1 [amitraz]
inactive: 1 nM -1.29% | 8.33 nM -0.98% | 100 nM -1.78% | 833.33 nM -1.85% | 10000 nM 0.1%
